Measurements published in PubChem BioAssay AID1159580 (chemical genetic matrix, 2015).
Several values for one entry are separate records, joined by “and”; a condition that tells them apart may be missing. Equal values may be shown once. The campaign covered roughly 5,500 compounds. About 2,000 (36%) were called active. Another 18% or so got no clear call; they are omitted. Cut-off read from the data, not from the text of the source: active = normalized growth mostly below about 0.91 (no sharp cut-off); inconclusive = no clear call, values can overlap the other calls; inactive = mostly above about 0.92. The list shows a part of the results.

Assay: chemical genetic growth profiling, strain panel (AID 1159580);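 note: tested at 20 µM; growth read once vehicle control cultures reached saturation at 30 °C; 1 = growth at the plate median or of vehicle wells; lower values mean less growth of the strain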
Details: S. cerevisiae deletion strains, growth OD

Measured: normalized growth

COc1ccc(CCN2CCC(Nc3nc4ccccc4n3Cc3ccc(F)cc3)CC2)cc1
active: locus YAL021C, strain ccr4, stronger effect = lower value 0.721 | locus YAL026C, strain drs2, stronger effect = lower value 0.783 | locus YBR021W, strain FUR4, stronger effect = lower value 0.821 | locus YDR069C, strain doa4, stronger effect = lower value 0.874 | locus YDR137W, strain rgp1, stronger effect = lower value 1.18 [resistant] | locus YDR388W, stronger effect = lower value 0.687 | locus YEL037C, strain rad23, stronger effect = lower value 0.867 | locus YER016W, strain bim1, stronger effect = lower value 0.911 | locus YER155C, strain BEM2 (second series), stronger effect = lower value 0.822 | locus YFR010W, strain ubp6, stronger effect = lower value 0.838 | locus YGL253W, strain hxk2, stronger effect = lower value 0.904 | locus YGR135W, strain pre9, stronger effect = lower value 0.877 | locus YIL073C, strain SPO22, stronger effect = lower value 1.74 [resistant] | locus YJL092W, strain hpr5, stronger effect = lower value 0.917
inactive: locus YAL030W, strain snc1, stronger effect = lower value 0.988 | locus YBL061C, strain skt5, stronger effect = lower value 0.969 | locus YBR009C, strain hhf1, stronger effect = lower value 0.936 | locus YBR023C, strain chs3, stronger effect = lower value 0.959 | locus YBR171W, strain sec66, stronger effect = lower value 0.992 | locus YBR229C, strain ROT2, stronger effect = lower value 0.972 | locus YBR231C, strain swc5, stronger effect = lower value 0.981 | locus YBR279W, strain paf1, stronger effect = lower value 0.954 | locus YCL011C, strain gbp2, stronger effect = lower value 0.935 | locus YCL016C, strain dcc1, stronger effect = lower value 0.919 | locus YCL029C, strain bik1, stronger effect = lower value 0.983 | locus YCL061C, strain MRC1, stronger effect = lower value 0.96 | locus YCL069W, strain vba3, stronger effect = lower value 0.953 | locus YCR088W, strain abp1, stronger effect = lower value 0.924 | locus YDL005C, strain med2, stronger effect = lower value 0.967 | locus YDL035C, strain GPR1, stronger effect = lower value 0.972 | locus YDL040C, strain nat1, stronger effect = lower value 0.985 | locus YDL074C, strain BRE1, stronger effect = lower value 0.935 | locus YDL101C, strain DUN1, stronger effect = lower value 0.984 | locus YDL134C, strain PPH21, stronger effect = lower value 0.983 | locus YDL185W, strain tfp1, stronger effect = lower value 0.984 | locus YDL192W, strain arf1, stronger effect = lower value 0.986 | locus YDR001C, strain nth1, stronger effect = lower value 0.972 | locus YDR101C, strain arx1, stronger effect = lower value 0.992 | locus YDR150W, strain NUM1, stronger effect = lower value 1 | locus YDR159W, strain sac3, stronger effect = lower value 0.986 | locus YDR162C, strain NBP2, stronger effect = lower value 0.986 | locus YDR195W, strain ref2 0.971 | locus YDR297W, strain sur2, stronger effect = lower value 0.999 | locus YDR318W, strain mcm21, stronger effect = lower value 0.984 | locus YDR334W, strain swr1, stronger effect = lower value 0.979 | locus YDR335W, strain msn5, stronger effect = lower value 0.959 | locus YDR392W, strain spt3, stronger effect = lower value 0.742 | locus YDR502C, strain sam2, stronger effect = lower value 0.977 | locus YEL003W, strain gim4, stronger effect = lower value 0.96 | locus YEL061C, strain CIN8 (second series), stronger effect = lower value 0.981 | locus YEL061C, strain CIN8, stronger effect = lower value 0.993 | locus YER015W, strain faa2, stronger effect = lower value 0.93 | locus YER110C, stronger effect = lower value 0.992 | locus YER111C, strain swi4, stronger effect = lower value 0.962 | locus YER155C, strain BEM2, stronger effect = lower value 0.991 | locus YER167W, strain BCK2, stronger effect = lower value 0.973 | locus YGL078C, strain dbp3, stronger effect = lower value 0.985 | locus YGL086W, strain mad1, stronger effect = lower value 1.02 | locus YGL167C, strain pmr1, stronger effect = lower value 1 | locus YGL173C, strain kem1, stronger effect = lower value 0.982 | locus YGL227W, strain vid30, stronger effect = lower value 0.981 | locus YGL240W, strain doc1, stronger effect = lower value 0.978 | locus YGL248W, strain PDE1, stronger effect = lower value 0.985 | locus YGR229C, strain SMI1, stronger effect = lower value 0.971 | locus YGR252W, strain gcn5, stronger effect = lower value 0.9 | locus YHR013C, strain ard1, stronger effect = lower value 0.857 | locus YHR027C, strain rpn1, stronger effect = lower value 0.954 | locus YHR030C, strain SLT2, stronger effect = lower value 0.997 and 0.996 | locus YHR079C, strain IRE1 (second series), stronger effect = lower value 0.984 | locus YHR079C, strain IRE1, stronger effect = lower value 0.972 | locus YHR094C, strain hxt1, stronger effect = lower value 0.986 | locus YHR129C, strain ARP1, stronger effect = lower value 0.988 | locus YHR142W, strain chs7, stronger effect = lower value 0.888 | locus YHR200W, strain rpn10, stronger effect = lower value 0.994 | locus YIL066C, strain RNR3, stronger effect = lower value 0.974 | locus YIL125W, strain kgd1, stronger effect = lower value 0.993 | locus YIR030C, strain dcg1, stronger effect = lower value 0.99 | locus YJL095W, strain BCK1 (second series), stronger effect = lower value 0.991 | locus YJL095W, strain BCK1, stronger effect = lower value 0.923 and 0.988 | locus YJL115W, strain asf1, stronger effect = lower value 0.976 | locus YJL129C, strain trk1, stronger effect = lower value 0.972 | locus YJL134W, strain LCB3, stronger effect = lower value 0.998 | locus YJL154C, strain vps35, stronger effect = lower value 0.962 | locus YJL164C, strain tpk1, stronger effect = lower value 0.957 | locus YJL166W, strain qcr8, stronger effect = lower value 0.974 | locus YJL168C, strain set2, stronger effect = lower value 0.994 | locus YJL187C, strain SWE1 (second series), stronger effect = lower value 0.976 | locus YJL187C, strain SWE1, stronger effect = lower value 0.982 | locus YJR043C, strain POL32, stronger effect = lower value 0.998
